Results filed as inconclusive are left out. The source made the active and inactive calls. Calls follow the shape of the dose curve; as a rule, active = well fitted curve in the direction sought with a large enough effect; inconclusive = small, poorly fitted or top-dose-only effect, or another doubt; inactive = no such curve, though single readings can be large; an effect the other way counts as inactive or inconclusive.

These results are taken from PubChem BioAssay (NCATS).

The nature of experiment [1]: Quantitative High-Throughput drug screen in 47 multiple myeloma cell lines against the NCATS MIPE library collection: JIM1_ECACC cell viability assay (AID 1918964). An outline of the steps: (§1)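 Myeloma cell lines, 500 cells per well, exposed to MIPE 4.0 library compounds for 48 h at 37C, 5% CO2. Viability from ATP by CellTiter-Glo luminescence; normalised to DMSO (100%) and media-only (0%) wells.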

Experiment [2] can be described thus: Quantitative High-Throughput drug screen in 47 multiple myeloma cell lines against the NCATS MIPE library collection: INA6_PLB cell viability assay (AID 1918965; also: nearly all actives have a fitted effect of over 55% in size). An outline of the steps:
(§2)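 CellTiter-Glo luminescence (ATP) after 48 h compound exposure, 37C/5% CO2; 500 cells/well; MIPE 4.0 approved/investigational drugs pinned in; DMSO = 100%, media only = 0% viability.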

The nature of experiment [3]: Quantitative High-Throughput drug screen in 47 multiple myeloma cell lines against the NCATS MIPE library collection: Karpas25_ECACC cell viability assay (AID 1918968; also: nearly all actives have a fitted effect of over 35% in size). In a few lines:
as §1

A short description of experiment [4]: Quantitative High-Throughput drug screen in 47 multiple myeloma cell lines against the NCATS MIPE library collection: KMS27_JCRB cell viability assay (AID 1918970). Also: nearly all actives have a fitted effect of over 30% in size. Particulars: KMS27 myeloma cells, CellTiter-Glo ATP viability, 48 h; viability (% of DMSO): at 45.8 µM (top of the series). In a few lines: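 CellTiter-Glo luminescence after 48 h drug exposure at 37 °C; 500 cells/well, 1536-well format, pin-tool compound addition; DMSO = 100%, media-only = 0% viability.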

The nature of experiment [5]: Quantitative High-Throughput drug screen in 47 multiple myeloma cell lines against the NCATS MIPE library collection: KMS12BM_JCRB cell viability assay (AID 1918971). Also: nearly all actives have a fitted effect of over 35% in size. An outline of the steps: (§3)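 Steps: seed 500 cells per well; pin-transfer MIPE 4.0 library; incubate 48 h at 37C, 5% CO2, humidified; add CellTiter-Glo, 5 min room temperature; read luminescence.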
Experiment [6] is described as follows: Quantitative High-Throughput drug screen in 47 multiple myeloma cell lines against the NCATS MIPE library collection: KMS12PE_JCRB cell viability assay (AID 1918972). Also: nearly all actives have a fitted effect of over 30% in size. In a few lines:
as §2

Experiment [7] in a line: Quantitative High-Throughput drug screen in 47 multiple myeloma cell lines against the NCATS MIPE library collection: MOLP8_DSMZ cell viability assay (AID 1918977). Also: nearly all actives have a fitted effect of over 45% in size. In a few lines: (§4)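 500 cells/well; MIPE 4.0 drugs pin-transferred; 48 h, 37C, 5% CO2. CellTiter-Glo, 5 min RT, luminescence. Controls: DMSO 100%, media 0%.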
Experiment [8] is described as follows: Quantitative High-Throughput drug screen in 47 multiple myeloma cell lines against the NCATS MIPE library collection: KMM1_JCRB cell viability assay (AID 1918960). Also: nearly all actives have a fitted effect of over 30% in size. In a few lines:
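500 cells/well; MIPE 4.0 library pinned in; 48 h, 37 °C, 5% CO2; CellTiter-Glo ATP luminescence. Controls: DMSO = 100% viability, medium only = 0%.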

The nature of experiment [9]: Quantitative High-Throughput drug screen in 47 multiple myeloma cell lines against the NCATS MIPE library collection: JJN3_DSMZ cell viability assay (AID 1918966; also: nearly all actives have a fitted effect of over 50% in size). An outline of the steps:
as §1

The nature of experiment [10]: Quantitative High-Throughput drug screen in 47 multiple myeloma cell lines against the NCATS MIPE library collection: H1112_PLB cell viability assay (AID 1918967; also: nearly all actives have a fitted effect of over 30% in size). An outline of the steps: as §1
Experiment [11] in a line: Quantitative High-Throughput drug screen in 47 multiple myeloma cell lines against the NCATS MIPE library collection: KMS26_JCRB cell viability assay (AID 1918975). Also: nearly all actives have a fitted effect of over 45% in size. In a few lines: as §3
The nature of experiment [12]: Quantitative High-Throughput drug screen in 47 multiple myeloma cell lines against the NCATS MIPE library collection: MMM1_PLB cell viability assay (AID 1918976). Also: nearly all actives have a fitted effect of over 35% in size. An outline of the steps:
as §4

A short description of experiment [13]: Quantitative High-Throughput drug screen in 47 multiple myeloma cell lines against the NCATS MIPE library collection: NCIH929_DSMZ cell viability assay (AID 1918978). Also: nearly all actives have a fitted effect of over 35% in size. An outline of the steps: as §4
The nature of experiment [14]: Quantitative High-Throughput drug screen in 47 multiple myeloma cell lines against the NCATS MIPE library collection: OCIMY1_PLB cell viability assay (AID 1918979). Also: nearly all actives have a fitted effect of over 35% in size. An outline of the steps:
as §4

Experiment [15] is described as follows: Quantitative High-Throughput drug screen in 47 multiple myeloma cell lines against the NCATS MIPE library collection: KHM11_PLB cell viability assay (AID 1918962). Also: nearly all actives have a fitted effect of over 35% in size. In a few lines:
as §3

Experiment [16] can be described thus: Quantitative High-Throughput drug screen in 47 multiple myeloma cell lines against the NCATS MIPE library collection: JIM3_ECACC cell viability assay (AID 1918963; also: nearly all actives have a fitted effect of over 35% in size). An outline of the steps: as §3
Experiment [17] is described as follows: Quantitative High-Throughput drug screen in 47 multiple myeloma cell lines against the NCATS MIPE library collection: KMS20_JCRB cell viability assay (AID 1918973). Also: nearly all actives have a fitted effect of over 45% in size. An outline of the steps:
as §1
Potency is read from the fitted curve at half-maximal effect.

In the case of `CCOC(=O)C1=C(C)NC(=S)NC1c1cccc(O)c1` (configuration not stated), the Potency is 296 nM (active) in experiment [1]; 26.4 nM (active) in experiment [2]; 29.6 nM (active) in experiment [3]; 46.9 nM (active) in [4]; 66.2 nM (active) in experiment [5]; 372 nM (active) in experiment [6]. Moreover, the Potency in experiment [7] was 37.2 nM (active).

On to `CC[C@]12C=CCN3CC[C@@]4(c5cc([C@@]6(C(=O)OC)C[C@H]7C[C@@H](C(C)(F)F)CN(Cc8c6[nH]c6ccccc86)C7)c(OC)cc5N(C)[C@H]4[C@@](O)(C(=O)OC)[C@H]1OC(C)=O)[C@@H]32`, for which the Potency in experiment [8] was 8.3 nM (active); in experiment [2], 1 nM (active); in experiment [9], 1480 nM (active); in experiment [10], 37.2 nM (active); in [3], 23.5 nM (active); in experiment [5], 7.4 nM (active). Further, the Potency in experiment [6] is 7.4 nM (active); in experiment [11] it was 1480 nM (active); in [12], 4690 nM (active); in experiment [7], 9350 nM (active); in experiment [13], 469 nM (active); in [14] it was 46.9 nM (active).

Consider `FC(F)c1nc2ccccc2n1-c1nc(N2CCOCC2)nc(N2CCOCC2)n1`, for which the Potency in experiment [15] was 469 nM (active); in experiment [16], 372 nM (active); in experiment [2], 296 nM (active); in experiment [9], 743 nM (active); in experiment [3], 93.5 nM (active); in experiment [4], 105 nM (active). Further, the Potency in experiment [5] is 1660 nM (active); in experiment [17], 332 nM (active); in experiment [11] it was 743 nM (active); in experiment [12], 526 nM (active); in experiment [7], 132 nM (active); in [13], 105 nM (active).

Consider `O=c1[nH]c(=O)n([C@H]2C[C@@H](O)[C@@H](CO)O2)cc1F`, for which the Potency in experiment [1] is 18700 nM (active); in [2] it was 1320 nM (active); in experiment [10], 4690 nM (active); in experiment [4], 9350 nM (active); in [5], 20900 nM (active); in experiment [6], 7430 nM (active). The Potency in experiment [12] was 18700 nM (active).

On to `O=C(C=CC=Cc1ccc2c(c1)OCO2)N1CCCCC1`, for which the Potency entry in [15], in experiment [16], in [9], in experiment [10], in [5] and in experiment [7] was “inactive” throughout. Moreover, the Potency result in [13] and in [14] was “inactive” in each case. Also, the Potency in experiment [6] is 16600 nM (active).

Turning to `C#C[C@]1(O)CC[C@@H]2[C@@H]3CCc4cc(O)ccc4[C@H]3CC[C@@]21C`, the Potency was 20900 nM (active) in [16]; 9350 nM (active) in experiment [2]; 16600 nM (active) in [4]; 20900 nM (active) in experiment [5]; 16600 nM (active) in experiment [6]; 14800 nM (active) in experiment [17]. Further, the Potency in experiment [11] was 3720 nM (active); in [12] it was 14800 nM (active).

For the compound `C[C@@H](Cc1cc2c(c(C(N)=O)c1)N(CCCO)CC2)NCCOc1ccccc1OCC(F)(F)F`, the Potency entry in experiment [16], in [1], in [9], in experiment [10], in experiment [4] and in experiment [11] was “inactive” each time. Moreover, the Potency result in [7] and in [13] was “inactive” each time.

For the compound `COC1=C2C[C@@H](C)C[C@H](OC)[C@@H](O)[C@@H](C)C=C(C)[C@H](OC(N)=O)[C@@H](OC)C=CC=C(C)C(=O)NC(=CC1=O)C2=O`, the Potency was 132 nM (active) in [15]; 209 nM (active) in [16]; 7430 nM (active) in experiment [1]; 148 nM (active) in experiment [2]; 66.2 nM (active) in experiment [9]; 1870 nM (active) in experiment [10]. Also, the Potency in [3] was 118 nM (active); in [5], 118 nM (active); in experiment [17] it was 41.8 nM (active); in experiment [11] it was 52.6 nM (active); in [12], 1050 nM (active); in [7], 41.8 nM (active). Also, the Potency in [13] was 118 nM (active); in experiment [14], 166 nM (active).
